Assay outcomes (PubChem BioAssay)
This is a sample that favours compounds with a hit; in the whole collection about 27% have one here.
CYP2C19 inhib: inhibitors of human CYP2C19. AID 778. P33261. CYP2C19 Supersomes, luciferin-H EGE luminescence, 30 min. inhibition, % at 5 µM. hit rate 21% among 96,000;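 active = CYP2C19 inhibition above a set limit at 5 µM in the primary screen, cut at about 50% in these data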
CYP2C19 activ: cytochrome P450 2C19 (human) activation. P33261. recombinant CYP2C19, luciferin-H EGE luminescence; active compounds read high; 0 = fully inhibited enzyme, 1 = untreated enzyme. activation factor at 5 µM. 96,000 tested, under 10 active. AID 1025;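 active = activation factor of at least 2 at 5 µM in the primary screen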
CYP2C9 activ: CYP2C9 (human) activation; hit rate 1.4% among 96,000; recombinant CYP2C9, luciferin-H conversion, luminescence; active compounds read high; factor 1 = untreated enzyme, 0 = blocked; activation factor at 5 µM;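 active = activation factor of 2 or more for CYP2C9 at a 5 µM dose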
Target sequence (P11712 whole entry, looked up): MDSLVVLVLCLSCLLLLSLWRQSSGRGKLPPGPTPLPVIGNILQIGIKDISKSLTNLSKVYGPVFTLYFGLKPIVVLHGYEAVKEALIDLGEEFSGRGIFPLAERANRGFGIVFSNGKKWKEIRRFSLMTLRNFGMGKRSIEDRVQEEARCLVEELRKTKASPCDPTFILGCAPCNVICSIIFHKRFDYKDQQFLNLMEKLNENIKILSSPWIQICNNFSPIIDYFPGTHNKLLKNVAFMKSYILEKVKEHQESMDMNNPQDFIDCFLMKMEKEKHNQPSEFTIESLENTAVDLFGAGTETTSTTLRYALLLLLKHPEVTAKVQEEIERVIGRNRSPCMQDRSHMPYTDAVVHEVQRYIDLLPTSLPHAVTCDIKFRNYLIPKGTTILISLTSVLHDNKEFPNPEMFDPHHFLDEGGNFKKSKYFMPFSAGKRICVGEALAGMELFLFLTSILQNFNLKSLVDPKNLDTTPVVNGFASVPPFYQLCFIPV
CYP2C9 inhib: blocks human cytochrome P450 2C9; P11712; CYP2C9 Supersomes, luciferin-H conversion, luminescence; inhibition, % at 5 µM; hit rate 20% among 96,000; AID 777;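 active = blocking of liver enzyme CYP2C9 beyond about 50% at 5 µM, limit read from the data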
Cav3 T inh: inhibitors of human Cav3.2 T-type calcium channel. O95180. Cav3.2-expressing cells, Fluo-4 calcium fluorescence FDSS; active compounds read low. B-score at 10 µM. hit rate 4% among 100,000. AID 449739;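 active = single-dose well whose peak fluorescence ratio is a statistical outlier from its plate by either plate-standardised score or position-corrected B-score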
Of the large screens only hits and unclear results are named; the others gave an inactive call.

CC(C)Oc1ccc(N2CC(C(=O)Nc3ccc(N4CCOCC4)cc3)CC2=O)cc1 (stereo not drawn)	none (no result: CYP2C19 inhib, CYP2C19 activ, CYP2C9 activ, CYP2C9 inhib)
CCOC(=O)c1cnc(SC)nc1Oc1cccc(NS(=O)(=O)c2ccc(C)cc2)c1	CYP2C9 inhib 81
CC1(C)OC(=O)N(Cc2ccco2)C1(C)O (stereo not drawn)	none
O=S(=O)(Cc1ccc(Cl)cc1)CC(O)COCc1ccccc1 (stereo not drawn)	none
O=C(Nc1ccc2c(c1)nc1n2CCSC1)c1ccccc1	CYP2C9 inhib 54
COC(=O)CSc1nnc(-c2cccnc2)n1-c1cccc(OC)c1	none
CCOC(=O)c1cccc(NC(=O)CSc2nnc(CNc3ccc(C)cc3)n2CC)c1	CYP2C19 inhib 65.7, CYP2C9 inhib 70.2, Cav3 T inh -4.11
O=C(CSc1nnnn1C1CCCC1)Nc1cccc(NC(=O)c2ccco2)c1	CYP2C19 inhib 83, CYP2C9 inhib 83
FCCCOc1ccc(-c2nccc(-c3ccc(Cl)cc3)n2)cc1	none (no result: Cav3 T inh)
CCc1nc2ccccc2c(C(=O)OCCN2C(=O)c3ccccc3C2=O)c1C	CYP2C19 inhib 76.2, CYP2C9 inhib 57.1
O=C(CSc1ccc(C(F)(F)F)cc1[N+](=O)[O-])Nc1ccccc1	none
COc1ccccc1NC(=O)N1CCCC1C(=O)NC1CCCCC1 (stereo not drawn)	none
COC(=O)c1ccc(N2C(=O)CC(Sc3n[nH]c(C)n3)C2=O)cc1 (stereo not drawn)	none
c1csc(Cn2c(-c3cccs3)nc3ccccc32)c1	CYP2C19 inhib 87, CYP2C9 inhib 94
O=c1cc(N2CCN(Cc3ccccc3)CC2)[nH]c(=O)n1-c1cccc(C(F)(F)F)c1	none (no result: CYP2C19 inhib, CYP2C19 activ, CYP2C9 activ, CYP2C9 inhib)
Cc1ccc(Cn2cccc(NC(=O)NCc3ccccc3)c2=O)cc1	none
CCC(C)(C(=O)NC1CCCCC1)N(C(=O)c1cnccn1)c1c(C)n(C)n(-c2ccccc2)c1=O (stereo not drawn)	none
CCOC(=O)c1nnn(-c2nonc2N)c1-c1ccc(C)cc1	none
O=C(Cn1ccc2ccccc2c1=O)NCCC(=O)N1CCN(c2cccc(C(F)(F)F)c2)CC1	none
O=C(CSc1nccn1-c1ccccc1)c1ccc(Br)cc1	CYP2C19 inhib 61
Cc1ccc2cc(CN(CCN3CCCC3)C(=O)Nc3ccc(F)cc3)c(=O)[nH]c2c1C	none
O=C(OCn1ncc(Cl)c(Cl)c1=O)c1ccc(F)cc1	none
COc1cc(C2C(C(C)=O)=C(O)C(=O)N2c2ccc(Br)cn2)ccc1O (stereo not drawn)	none
CC(=O)c1cccc(-n2nnnc2SCC(=O)Nc2cccc(NC(=O)c3ccco3)c2)c1	CYP2C19 inhib 82, CYP2C9 inhib 55
O=C(CCn1c(=O)[nH]c2ccccc2c1=O)N1CCN(c2cccc(C(F)(F)F)c2)CC1	CYP2C19 inhib 67
NS(=O)(=O)c1ccc(C(=O)O)cc1	none (no result: CYP2C19 inhib, CYP2C19 activ, CYP2C9 activ, CYP2C9 inhib)
C=CCn1c(N(C)C)nc2c1c(=O)[nH]c(=O)n2C	none (no result: CYP2C19 inhib, CYP2C19 activ, CYP2C9 activ, CYP2C9 inhib)
Cc1cc2c(c(=O)n1CCN(C)C)C(c1ccncc1)C(C#N)=C(N)O2 (stereo not drawn)	none
Cc1ccc2c(n1)sc1c(-c3ccccc3)c(C#N)c(N)nc12	none
CCN(CC(=O)Nc1ccccc1C(=O)OC)S(=O)(=O)c1ccccc1	CYP2C19 inhib 80
N#Cc1ccc2ccn(CC(=O)NCc3ccccc3)c2c1	CYP2C19 inhib 87, CYP2C9 inhib 59
Cc1noc(NS(=O)(=O)c2ccc(NC(=O)CSc3nc4ccccc4s3)cc2)c1C	none
CC1(C)CC(NC(=O)COc2ccc3ccccc3c2)CC(C)(C)N1	none
O=C(Oc1cccc2c(O)cccc12)c1ccccc1	CYP2C19 inhib 83.8, CYP2C9 inhib 73.1
COC(=O)c1ccccc1NC(=O)CSc1nc(NC(=O)c2ccccc2)c2c(C)c(C)oc2n1	CYP2C19 inhib 69, CYP2C9 inhib 87, Cav3 T inh -4.9
Cc1coc(NC(=O)CSc2nc(-c3ccncc3)cc(C(F)(F)F)c2C#N)n1	none
Cc1cc2c(cc1C)N(CC(=O)N1CCCC1)C(=O)CC(c1ccccc1)=N2	CYP2C9 inhib 68.5
Cc1nc2ccccc2c2oc(C(=O)Nc3ccc4c(c3)OCCO4)cc12	none
CC(C)(C)NC(=O)c1sccc1C(=O)O	none (no result: CYP2C19 inhib, CYP2C19 activ, CYP2C9 activ, CYP2C9 inhib)
CCOc1ccc(CNC(=S)N/N=C\c2ccc([N+](=O)[O-])cc2)cc1	none
C=CCOc1c(Cl)cc(CNc2ccc(N(C)C)cc2)cc1OC	CYP2C19 inhib 96.4, CYP2C9 inhib 71.6
Clc1ccc(Br)cc1-c1nc(-c2ccncc2)no1	CYP2C19 inhib 88.9, CYP2C9 inhib 50.5
CCCCN1C(=O)C(NC(C)=O)c2cc(Br)ccc21 (stereo not drawn)	CYP2C19 inhib 78.7
C=C(C)C1CCC(C)=C1CC(C)(C)/C=N\n1cnnc1 (stereo not drawn)	CYP2C19 inhib 86, CYP2C9 inhib 63
COC(C/C=C/[C@@H](O)[C@H](C)OCc1ccccc1)OC	none (no result: CYP2C19 inhib, CYP2C19 activ, CYP2C9 activ, CYP2C9 inhib)
CCN(Cc1ccccc1)S(=O)(=O)c1ccc(C(=O)Nc2nnc(C3CC3)o2)cc1	CYP2C9 inhib 88.4, Cav3 T inh -5.6
COc1ccc(N(CC(=O)NCCSCc2c(F)cccc2Cl)S(C)(=O)=O)cc1OC	CYP2C9 inhib 87
C[C@@H](O)C1NC(=O)[C@H](CCCCN)NC(=O)c2cc([N+](=O)[O-])cc(I)c2OCC[C@@H](C(N)=O)NC1=O (stereo partly drawn)	none (no result: CYP2C19 inhib, CYP2C19 activ, CYP2C9 activ, CYP2C9 inhib)
C/C(N)=C(/C#N)C(=O)COC(=O)CC1CCCC1	CYP2C19 inhib 88 (no result: Cav3 T inh)
O=C(c1cc2nc(-c3ccccc3)cc(-c3ccccc3)n2n1)N1CCN(C(=O)c2ccco2)CC1	none
CC(=O)c1cc(C)ccc1OC(=O)c1ccco1	none
C[C@@H]1CCC[C@@]2(O[C@H](CCO)C[C@H](O)[C@H]2O)O1	none (no result: CYP2C19 inhib, CYP2C19 activ, CYP2C9 activ, CYP2C9 inhib)
Cn1cc(S(=O)(=O)N2CCN(C(=O)c3ccco3)CC2)c(=O)n(C)c1=O	none
O=S(=O)(c1ccccc1)c1cnn(-c2ccccc2)c1-c1ccc(F)cc1	Cav3 T inh -5.83
CCOC(=O)N1CCC(c2cc(=O)n3[nH]c(C)c(-c4ccc(F)cc4)c3n2)CC1	CYP2C9 inhib 68 (no result: Cav3 T inh)
O=C(CSCc1ccccc1)N1CCN(c2ccc(F)cc2)CC1	none
CCC(NC(=O)c1cccc(Cn2cc([N+](=O)[O-])cn2)c1)c1ccc(C(C)C)cc1 (stereo not drawn)	CYP2C9 inhib 96, Cav3 T inh -4.3
Clc1ccc(SCCn2ccnc2)cc1	CYP2C19 inhib 89.7, CYP2C9 inhib 59.9
COc1ccc(-n2nc(C(=O)N3CCN(c4ccc(F)cc4)CC3)c3ccccc3c2=O)c(OC)c1	CYP2C9 inhib 56 (no result: Cav3 T inh)
COc1ccc(NC(=O)CN2CCN(CC(=O)Nc3ccccc3F)CC2)cc1OC	none
CCCCOC(=O)c1ccc(NC(=O)c2nn(C)cc2Br)cc1	none (no result: CYP2C19 inhib, CYP2C19 activ, CYP2C9 activ, CYP2C9 inhib)
CCCCC1(Cc2ccc(OC)c([N+](=O)[O-])c2)C(=O)N(c2ccccc2)N(c2ccccc2)C1=O	Cav3 T inh -3.6
CCn1cc(Br)c(C(=O)Nc2ccc(C(=O)OC(C)C)cc2)n1	CYP2C19 inhib 74.9
N#CC(C(=O)NC1CCCCC1)c1nc2ccccc2nc1N1CCOCC1 (stereo not drawn)	none (no result: Cav3 T inh)
O=C(NCC(c1cccnc1)N1CCN(c2ccc(F)cc2)CC1)c1cccc(Cl)c1 (stereo not drawn)	CYP2C9 inhib 52
